Abeta yeast res: A-beta toxicity reversal in yeast. Potency, µM (series often up to 46.1 µM), most hits filed as activators. 410,000 compounds, 0.063% hits. yeast expressing A-beta42, growth rescue, OD600, 48 h; response scale: 0% DMSO, 100% iron-clioquinol control; further: potency means the concentration at half of the fitted maximal effect; nearly all actives have a fitted effect of over 55% in size
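Yeast growth medium received pinned compounds, then yeast cells expressing toxic A-beta were added; plates incubated at 30 C for 48 hr. Growth read as absorbance at 600 nm, normalized to DMSO and equimolar FeCl3 plus clioquinol controls.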
aSyn yeast inh: rescues yeast growth from alpha-synuclein toxicity; Yeast expressing alpha-synuclein, growth rescue, BacTiter-Glo, 24 h; Potency, µM (series often up to 46.1 µM), without a hit: at the highest dose growth rescue (activation), usual class: activators; 370,000 compounds, 0.14% hits; further: potency means the concentration at half of the fitted maximal effect; % of control where 0% means no effect; nearly all actives have a fitted effect of over 65% in size
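Rescue of yeast growth: cells expressing toxic alpha-synuclein, induced in galactose at OD600 0.02, incubated with compound 24 h at 30 C. ATP luminescence quantified growth; inhibitors of toxicity appear as activators.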
pAkt inh: inhibitors of Akt phosphorylation. activity change, % for hits at 50 µM. 360,000 compounds, 0.32% hits. Neuro2A IGF-stimulated pAkt S473 HTRF, 20 min; stronger effect = lower value; in the data active means activity change below about -80%; inconclusive means mostly about -51% to -80%; further: on the % scale 0 is the no-effect control and ±100 the full control effect
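Neuro2A cells (4,500/well, DMEM with 0.5% FBS) were treated with compound at a single 50 µM final concentration, stimulated with 6 nM IGF for 20 min at 37 °C, and lysed. Phospho-Akt Ser473 was read by HTRF as 665/615 ratio ×10^4.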
FUS yeast rescue: suppressors of FUS proteinopathy in yeast | 390,000 compounds, 0.24% hits | AID 1347120 | S. cerevisiae FUS-expressing, growth rescue, OD600, 24 h | Potency, µM (doses to about 76.6 µM), actives largely listed as activators;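 further: potency means the concentration at half of the fitted maximal effect; plate controls were DMSO vehicle for no effect and reference control for full effect; nearly all actives have a fitted effect of over 55% in size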
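Toxicity suppression screen in FUS-yeast. Cells induced with 2% galactose, starting OD 0.005, treated 24hr at 30C with compounds at multiple final concentrations; growth by OD600.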
TDP43 rescue: rescues yeast growth from TDP-43 toxicity. Potency, µM (doses to about 46.1 µM), for inactives: top-dose growth rescue (activation), hits mostly activators. 410,000 compounds, 1.8% hits. AID 652104. TDP-43 expressing yeast growth rescue, BacTiter-Glo, 24 h; further: potency means the concentration at half of the fitted maximal effect; % of control where 0% means no effect; nearly all actives have a fitted effect of over 50% in size
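In this qHTS, compounds that restore growth of yeast expressing TDP-43 appear as activators. Cells (OD600=0.02, galactose medium, raffinose-pregrown) are incubated with compound 24 hr at 30 deg C and growth is quantified by BacTiter-Glo.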
* hit, by the source's call; i = inactive; ? = inconclusive; / = no result given. The list is not random: actives were taken first. Their share in the collection is about 2.3%. Unless noted, the call rests on the fitted dose curve; in most records, active means well fitted curve in the direction sought with a large enough effect; inconclusive means small, poorly fitted or top-dose-only effect, or another doubt; inactive means no such curve, though single readings can be large; an effect the other way counts as inactive or inconclusive.

SMILES	Abeta yeast res	aSyn yeast inh	pAkt inh	FUS yeast rescue	TDP43 rescue
O/N=C/Cc1[nH]c2ccccc2c1-c1ccccc1	i	-6.2%	i	i	15.8µM*
Fc1ccccc1CSc1nc2ccccc2[nH]1	i	-15.3%	i	i	13.3%
CC(C)(C)C(=O)O/N=C1/C(=O)N(c2ccccc2)c2ccccc21	i	7.08µM*	i	i	?
CC(=O)N1CCN(C(=O)c2cc3ccccc3o2)CC1	i	-3.0%	i	i	-9.5%
COc1ccc(S(=O)(=O)c2c(Nc3ccc(F)cc3)sc(C(=O)c3ccc(C)cc3C)c2N)cc1	i	/	/	i	0.0%
O=C(Nc1ccc(-c2cc(C(F)(F)F)nn2-c2ccccc2)cc1)c1cccc(F)c1	i	/	/	i	1.8%
Cc1cc(Cl)ccc1OCC(=O)N(Cc1sccc1C)C1CCS(=O)(=O)C1 (configuration not stated)	i	/	/	i	26.8%
O=[N+]([O-])c1ccccc1S(=O)(=O)N1CCN(c2nc(-c3cccs3)nc3ccccc23)CC1	/	-4.5%	/	/	/
CN=C(Nc1cc(Cl)ccc1Cl)SC1CC(=O)N(c2ccc(C(=O)OC)cc2)C1=O (configuration not stated)	?	?	i	?	25.1µM*
C(=N\Nc1nc(N2CCCCCC2)nc(N2CCCCCC2)n1)/c1ccccc1	i	-14.1%	i	i	22.4µM*
OCCC#Cc1c(-c2ccsc2)sc2ccccc12	i	-40.2%	i	i	?
CCOC(=O)[C@H]1[C@H]2COc3ccc(Br)cc3[C@@H]2N2C(=O)c3cc(F)c(F)cc3NC(=O)[C@@]12C	i	1.4%	i	28.2µM*	29.4%
CCN(CC)C(=S)SCC(=O)Nc1cccc(C(F)(F)F)c1	i	10.7%	i	i	12.6µM*
O=C(c1cc(-c2ccccc2Cl)nc2ccccc12)N1CCC1	i	-10.3%	i	i	?
Cc1ccc(CNC(=O)c2nc(-c3ccc(Cl)cc3)n3c2CCCCC3)cc1	i	/	/	?	21.8%
COc1ccccc1N1CCN(C(=O)c2oc3ccccc3c2N)CC1	i	/	/	i	12.6µM*
CCc1ccc(N2CC(C(=O)OCC(=O)Nc3cc(C)on3)CC2=O)cc1 (configuration not stated)	i	0.0%	-88.7%*	i	6.7%
Cn1c(-c2ccccc2F)cc2onc(-c3ccccc3)c2c1=O	i	-12.1%	i	i	20µM*
O=c1[nH]c(C2CCCN(S(=O)(=O)c3ccccc3Cl)C2)nc2c1nnn2Cc1ccc2c(c1)OCCO2 (configuration not stated)	/	0.0%	i	14.1µM*	1.6%
COc1ccc(Br)c(C(=O)OCC(=O)NC2CCCCCC2)c1	i	16.2%	i	i	22.4µM*
CCc1cc2c(SC(C)C(=O)NC3CCCC3)ncnc2s1 (configuration not stated)	i	12.0%	i	i	35.5µM*
O=C(N/N=C/c1cccc(F)c1)NC1CCCCC1	i	13.5%	i	i	12.6µM*
Cc1cccc(OCC(=O)Nc2c(C(=O)Nc3ccc(F)cc3)oc3ccccc23)c1	i	/	/	i	?
CCCNC(=O)NC(=O)CSc1cccc(C(F)(F)F)c1	i	4.4%	i	i	17.8µM*
COCCn1c(C)cc(O)c(C(c2ccccc2)N2CCN(C)CC2)c1=O (configuration not stated)	i	/	/	i	-14.8%
SMILES	Abeta yeast res	aSyn yeast inh	pAkt inh	FUS yeast rescue	TDP43 rescue
COC1=C(OC)C(=O)C(Sc2ccc3ccccc3c2)=CC1=O	i	14.1µM*	i	/	?
COc1ccc(NC(=O)Cn2c(=O)n(Cc3nc(-c4ccccc4)no3)c(=O)c3cc4c(cc32)OCO4)c(OC)c1	i	/	/	i	6.7%
CCC(C)Nc1nc(N)c([N+](=O)[O-])c(NCc2ccccc2)n1 (configuration not stated)	i	0.1%	i	i	17.8µM*
COC(=O)N1CCCc2cc(S(=O)(=O)NCc3ccccc3)ccc21	i	17.8µM*	/	i	13.0%
COc1ccc(Cl)cc1NC(=O)COC(=O)Cc1cccs1	i	6.9%	i	i	10µM*
O=C1CC(N2CCN(Cc3ccccc3)CC2)C(=O)N1 (configuration not stated)	i	-2.6%	i	i	-5.1%
C=C(C(=O)O)c1ccc2ccccc2c1	/	-21.7%	/	/	/
COc1cc(C)c(S(=O)(=O)N2CCN(C)CC2)cc1C	i	2.0%	i	i	11.7%
Cc1ccc(CNC(=O)N2CCC(CN3CCC(C)CC3)CC2)cc1	i	/	/	i	-4.3%
Cc1ccc(/C=N/NC(=O)c2ccccc2OCc2ccc(F)cc2)o1	i	-5.9%	i	i	11.8%
COC(=O)CSc1nc2ccc(NC(C)=O)cc2s1	i	-5.5%	i	i	-16.1%
COc1cc(-c2cc(OC)c3c(C)oc(C)c3c(=O)c2)ccc1OC(=O)c1cccc(Cl)c1	i	/	/	?	20µM*
COc1ccc(C(=O)Nc2ccc3c(c2)N(C2CCCC2)C(=O)c2ccccc2S3)cc1OC	i	/	/	i	6.9%
Cc1ccc(C(=O)N(Cc2ccc(N(C)C)cc2)CC2CCCO2)cc1 (configuration not stated)	i	/	/	i	7.8%
COC(=O)c1scc(-c2ccc(C)cc2)c1S(=O)(=O)N1CCN(c2ccc(OC)cc2)CC1	i	/	/	22.4µM*	0.0%
O=C1C2=C(NC(=S)NC2c2ccc(Cl)cc2)NC(c2ccc(Cl)cc2)N1c1ccc(Cl)cc1 (configuration not stated)	i	-31.5%	?	28.2µM*	?
Cc1nn2c(-c3ccco3)nnc2c2ccccc12	i	/	/	i	8.91µM*
COc1cc2[nH]c(=O)n(CCCC(=O)NCc3ccccc3)c(=O)c2cc1OC	i	/	/	i	-14.5%
CCOc1ccc(NC(=O)c2c(NCc3ccc(C)o3)sc3c2CCCCC3)cc1	i	/	/	i	-1.9%
Cc1cc(C)nc(NC(=NCCc2c[nH]c3ccc(Cl)cc23)NC(=O)c2ccccc2C)n1	i	0.562µM*	/	i	5.1%

Bioassay records (PubChem)
